The panel holds about 83,000 compounds, 20% with a hit somewhere; the sample as a whole holds those more often.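 Negative percent growth values reflect cell death: -40 means 40% of the cells present at the start died, and -100 means all died.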 The source made the active and inactive calls. How the source made its calls: active means growth percent below 10; inactive means the rest.

The test system of this assay is NCI-H460 lung. The assay can be described thus: NCI-60 one-dose screen, 48 h (100 = growth as untreated, 0 = no growth, -100 = all killed). The note with it: 10 µM unless noted.
As to `CCOc1ccc(NC(=O)CSc2oc(-c3ccccc3)nc2S(=O)(=O)c2ccc(C)cc2)cc1`, the growth was 35.9% (inactive).

On to `O=C(/C=C/c1cccc(Cl)c1)c1ccc(Nc2nc(Nc3ccc(F)cc3)nc(Nc3ccc(Cl)cc3)n2)cc1`, for which the growth is 143% (inactive).

Take `Cn1c(I)c(C#CCO[Si](C)(C)C(C)(C)C)c(=O)[nH]c1=O`: the growth is 106% (inactive).

Consider `CC(=O)Oc1ccc(C)cc1C`, for which the growth was 115% (inactive).

As for `COc1cc(C2CC(c3ccc(Nc4nc(Nc5ccc(Cl)cc5)nc(Nc5ccc(Cl)cc5)n4)cc3)=NN2C(C)=O)cc(OC)c1OC` (stereo unspecified), the growth is 106% (inactive).

For the compound `c1cnc2c(-c3nc4ccc5[nH]ncc5c4c4c3CCCC4)c[nH]c2c1`, the growth was 7.48% (active).

As for `COc1ccc(/C=C/C(=O)c2cc3c(N)c(C(=O)Nc4cccc5ccccc45)sc3nc2C)cc1`, the growth is 75.9% (inactive).

Turning to `O=C1/C(=C/c2ccc([N+](=O)[O-])cc2)COc2ccc(O)cc21`, the growth was 97.9% (inactive).

As for `CCOCCNC1=C(Cl)C(=O)c2ccccc2C1=O`, the growth was 94.9% (inactive).

As for `CCN(CC)c1ccc(\C=N/N=C(N)/C(N)=N\N=C/c2ccc(N(CC)CC)cc2)cc1`, the growth is 109% (inactive).

For `CSc1nc2ccccc2cc1/C=C1/C=C(c2ccccc2)NC1=O`, the growth was 84.7% (inactive).

As for `Cn1cc(-c2ccc3nc(-c4ccc(CC(=O)ONc5cc(C(C)(C)C)on5)cc4)cnc3c2)cn1`, the growth is 25.2% (inactive).

As to `Nc1ncnc2c1C(c1ccccc1)c1ccc3ccccc3c1O2` (stereo unspecified), the growth was 103% (inactive).

With `N#Cc1nc(-c2ccc(F)cc2)oc1S(=O)(=O)N1CCOCC1`, the growth was 107% (inactive).

For `O=C(CSc1nc2sc3c(c2c(=O)n1-c1ccccc1)CCCCC3)N/N=C/c1cccc([N+](=O)[O-])c1`, the growth is 19.6% (inactive).

Consider `O=C(Nc1cccc(Cl)c1)Nc1cccc(Cn2c(=O)[nH]c3ccc(Oc4ncccn4)cc3c2=O)c1`, for which the growth is 42.8% (inactive).

For the compound `CCOC(=O)Cc1cnc(N/N=C(\C)c2cc3ccccc3o2)s1`, the growth is 94.4% (inactive).

Consider `COC1/C=C/OC2(C)Oc3c(C)c(O)c4c(O)c(c(/C=N/Nc5ccc([N+](=O)[O-])cc5[N+](=O)[O-])c(O)c4c3C2=O)NC(=O)C(C)=C/C=C/C(C)C(O)C(C)C(O)C(C)C(OC(C)=O)C1C` (stereo unspecified), for which the growth is 59.5% (inactive).

Turning to `COC(=O)CC[C@@H]1O[C@@H](c2cccc(C(F)(F)F)c2)[C@@H](O)[C@H]1O`, the growth was 102% (inactive).

On to `COc1ccc(/C=N/NC(=O)c2ccc(-n3cc(-c4ccccc4)nn3)cc2)cc1OC`, for which the growth is 111% (inactive).

As to `COC(=O)c1c2c(c(C)[n+]([O-])c1C)C(=O)C(NCc1cccc(OC)c1)=CC2=O`, the growth is 14.6% (inactive).

`Nc1n[nH]c2cccc(C#Cc3cccc(C(=O)Nc4cc(C(F)(F)F)cc(C(F)(F)F)c4)c3)c12`: the growth is 76.5% (inactive).

In the case of `OB1OCc2cc(/C=C/c3cccc(C(F)(F)F)c3)ccc21`, the growth was -10.1% (active).

Turning to `CNC(=O)c1[nH]cc(-c2ccc(OC)cc2)c1-c1cc(OC)c2c(c1OC)OCO2`, the growth was 105% (inactive).

As for `COc1ccc(-c2cc(-c3ccc(Cl)cc3)c(C#N)c(=O)n2Cc2ccc(C(=O)Nc3ccccc3N)cc2)cc1`, the growth was 94.6% (inactive).

Consider `CC1CCc2c(C(=O)Nc3ncc(Cc4cccc([N+](=O)[O-])c4)s3)csc2C1` (stereo unspecified), for which the growth was 11.2% (inactive).

Take `N#Cc1nc(-c2ccc(Cl)cc2)oc1S(=O)(=O)N1CCN(c2ccc(F)cc2)CC1`: the growth is 104% (inactive).

On to `COc1c(B(O)O)cccc1-c1nc2c(F)cc3[nH]ncc3c2c2c1CCCC2`, for which the growth was 4.81% (active).

For `O=S(=O)(NCCNc1nccc(-c2c(-c3ccc(F)c(O)c3)nc3sccn23)n1)c1ccc(O)cc1`, the growth is 40% (inactive).

As to `CCOC(=O)C(=O)C(C(=O)OCC)c1ccccc1` (stereo unspecified), the growth was 110% (inactive).

Consider `COc1ccc(C(=O)/C=C/c2c(C(F)(F)F)nc3ccccn23)cc1OC`, for which the growth is -33.6% (active).

Take `CC(=O)O[C@H]1CC2CCC3C(CC[C@@]4(C)C3C[C@H]([N+]3(C)CCCCC3)[C@@H]4OC(C)=O)[C@@]2(C)C[C@@H]1N1CCCCC1` (stereo partly specified): the growth was 111% (inactive).

As to `O=C1c2ccc3c4c5ccc(c24)C(=O)N1CCCOCCCCOCCCNCc1ccc(cc1)CNCCCOCCCCOCCCN(C3=O)C5=O`, the growth was 3.03% (active).

As for `CC(O)(c1ccccc1)C(c1ccccc1)C1CCCCN1` (stereo unspecified), the growth is 103% (inactive).

As for `CCCC/C=C/[C@@H]1C[C@H]1CCO`, the growth was 105% (inactive).

For the compound `COc1ccc(OC)c(Nc2nnc(-c3ccc(O)c(OC)c3)o2)c1`, the growth was 82.8% (inactive).

The values are drawn from PubChem BioAssay (NCI).
